The text below walks through data of PubChem BioAssay (NCATS).

Assay [1] deals with ATP-dependent 6-phosphofructokinase (Trypanosoma brucei brucei) (UniProt O15648). The experiment in a line: qHTS Assay to Find Inhibitors of T. brucei phosphofructokinase: hit validation (AID 492961). Further: on the % scale 0 is the no-effect control and ±100 the full control effect. Put shortly: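 Luminescence from ADP-Glo reports ADP generated as T. brucei PFK (1.25 nM) phosphorylates 0.5 mM fructose-6-phosphate using 0.1 mM ATP. Reactions ran 45 min at room temperature, pH 8.0.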

Assay [2] can be described thus: qHTS profiling for inhibitors of Plasmodium falciparum proliferation (AID 504749). Further: potency means the concentration at half of the fitted maximal effect.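 On activity, negative = inhibition: 0% = DMSO vehicle and full inhibition = artemisinin control.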 On all read-outs here: nearly all actives have a fitted effect of over 60% in size. The following applies: P. falciparum in erythrocytes, SYBR Green DNA, 72 h; for activity, negative = inhibition: at 28.7 µM (top of the series). Put shortly:
(§1)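 Each compound contacts P. falciparum-infected red blood cells for 72 h at 37 C; lysis buffer (Tris, EDTA, saponin, Triton X, SYBR Green I) is added and fluorescence measured next morning; values normalized to controls.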

In assay [3] the test system is 3D7. The assay is described as above. The following applies: P. falciparum in erythrocytes, SYBR Green DNA, 72 h; series mostly up to 28.7 µM. Put shortly:
as §1

Assay [4] relates to 7G8. Described as above. As to conditions: P. falciparum in erythrocytes, SYBR Green DNA, 72 h; series mostly up to 28.7 µM. In short, it runs like this:
as §1

For assay [5], the system named is AS120. The assay is described as above. The following applies: P. falciparum in erythrocytes, SYBR Green DNA, 72 h; series mostly up to 28.7 µM. In short, it runs like this:
as §1

The subject of assay [6] is ATS189. Described as above. The following applies: P. falciparum in erythrocytes, SYBR Green DNA, 72 h; series mostly up to 28.7 µM. Put shortly: as §1
In assay [7] the test system is CP185. Described as above. The following applies: P. falciparum in erythrocytes, SYBR Green DNA, 72 h; series mostly up to 28.7 µM. In short, it runs like this: as §1
In assay [8] the test system is CP191. The description is as above. As to conditions: P. falciparum in erythrocytes, SYBR Green DNA, 72 h; series mostly up to 28.7 µM. In short, it runs like this:
as §1

Assay [9] relates to CP192. Described as above. As to conditions: P. falciparum in erythrocytes, SYBR Green DNA, 72 h; series mostly up to 28.7 µM. Put shortly:
as §1

Assay [10] has as its system CP194. The description is as above. As to conditions: P. falciparum in erythrocytes, SYBR Green DNA, 72 h; series mostly up to 28.7 µM. Put shortly: as §1
Assay [11] deals with CP201. The description is as above. As to conditions: P. falciparum in erythrocytes, SYBR Green DNA, 72 h; series mostly up to 28.7 µM. In short, it runs like this: as §1
In assay [12] the test system is CP203. The description is as above. The following applies: P. falciparum in erythrocytes, SYBR Green DNA, 72 h; series mostly up to 28.7 µM. Put shortly:
as §1

For assay [13], the system named is CP237. Described as above. The following applies: P. falciparum in erythrocytes, SYBR Green DNA, 72 h; series mostly up to 28.7 µM. Put shortly:
as §1

The test system of assay [14] is CP238. The assay is described as above. As to conditions: P. falciparum in erythrocytes, SYBR Green DNA, 72 h; series mostly up to 28.7 µM. Put shortly:
as §1

The subject of assay [15] is CP247. The description is as above. The following applies: P. falciparum in erythrocytes, SYBR Green DNA, 72 h; series mostly up to 28.7 µM. Put shortly:
as §1

Assay [16] deals with CP286. The assay is described as above. As to conditions: P. falciparum in erythrocytes, SYBR Green DNA, 72 h; series mostly up to 28.7 µM. In short, it runs like this: as §1
The test system of assay [17] is DFO2036. The assay is described as above. As to conditions: P. falciparum in erythrocytes, SYBR Green DNA, 72 h; series mostly up to 28.7 µM. Put shortly: as §1
Assay [18] deals with DIV30. Described as above. As to conditions: P. falciparum in erythrocytes, SYBR Green DNA, 72 h; series mostly up to 28.7 µM. Put shortly: as §1
Assay [19] concerns HB3. Described as above. As to conditions: P. falciparum in erythrocytes, SYBR Green DNA, 72 h; series mostly up to 28.7 µM. In short, it runs like this: as §1
For assay [20], the system named is P94_40. The assay is described as above. As to conditions: P. falciparum in erythrocytes, SYBR Green DNA, 72 h; series mostly up to 28.7 µM. In short, it runs like this: as §1

Inconclusive results are not listed. Unmarked numbers belong to inactive results. The source made the active and inactive calls. The call rests on the fitted dose curve; in most records, active means well fitted curve in the direction sought with a large enough effect; inconclusive means small, poorly fitted or top-dose-only effect, or another doubt; inactive means no such curve, though single readings can be large; an effect the other way counts as inactive or inconclusive.

Sequence of ATP-dependent 6-phosphofructokinase (Trypanosoma brucei brucei) (O15648 whole entry, looked up): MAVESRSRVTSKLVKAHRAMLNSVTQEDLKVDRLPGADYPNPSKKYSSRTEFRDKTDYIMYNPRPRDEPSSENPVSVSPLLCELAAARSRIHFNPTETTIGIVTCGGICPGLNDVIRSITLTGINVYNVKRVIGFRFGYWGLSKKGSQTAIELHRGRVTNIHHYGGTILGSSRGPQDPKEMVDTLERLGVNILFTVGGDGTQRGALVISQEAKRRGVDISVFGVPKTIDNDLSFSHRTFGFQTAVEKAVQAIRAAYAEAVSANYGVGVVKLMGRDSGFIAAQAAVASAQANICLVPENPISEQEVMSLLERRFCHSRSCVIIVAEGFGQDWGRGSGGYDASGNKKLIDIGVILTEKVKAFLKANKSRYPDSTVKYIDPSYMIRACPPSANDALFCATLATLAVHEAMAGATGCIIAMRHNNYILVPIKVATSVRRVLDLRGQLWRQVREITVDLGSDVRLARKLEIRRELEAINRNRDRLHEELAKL

For `CC(C)C[C@@H](NC(=O)[C@@H](Cc1ccccc1)NC(=O)c1cnccn1)B(O)O`, the Potency entry in [1] is “inactive”. For the same molecule, the Potency is 79.4 nM (active) in assay [2] (parasite line A); 79.4 nM (active) in assay [2] (parasite line B); 112 nM (active) in [3]; 39.8 nM (active) in assay [4]; 100 nM (active) in [5]; 112 nM (active) in assay [6]. Further, the Potency in assay [7] is 112 nM (active); in [8] it was 100 nM (active); in assay [9] it was 190 nM (active); in [10], 426 nM (active); in [11] it was 536 nM (active); in assay [12] it was 338 nM (active). Moreover, the Potency in assay [13] is 89.1 nM (active); in assay [14], 89.1 nM (active); in assay [15] it was 126 nM (active); in assay [16], 89.1 nM (active); in assay [17], 112 nM (active); in assay [18] it was 338 nM (active). Further, the Potency was 79.4 nM (active) in assay [19] and 126 nM (active) in assay [20].
`CC1(C)OC[C@@H]2O[C@@]3(C(=O)O)OC(C)(C)O[C@@H]3[C@@H]2O1`: the Potency result in assay [1], in assay [3], in assay [4], in assay [5], in assay [6] and in assay [7] was “inactive” throughout. For the same molecule, the Potency entry in [8], in [9], in assay [10], in [11], in assay [12] and in assay [13] was “inactive” in each case. Besides, the Potency result in assay [14], in assay [15], in assay [16], in [17], in assay [18] and in [19] was “inactive” each time. The Potency result in assay [20] was “inactive”. Further, the activity, negative = inhibition in assay [2] (parasite line A) is 1.64%; in assay [2] (parasite line B) it was 11.5%.
As for `CC1(C)C2CC[C@]1(C)[C@@H](O)C2`, the Potency result in [1], in assay [3], in [4], in assay [5], in assay [6] and in assay [7] was “inactive” throughout. Also, the Potency result in [8], in [9], in [10], in assay [11], in assay [12] and in assay [13] was “inactive” throughout. The Potency entry in [14], in [15], in assay [16], in assay [17], in assay [18] and in [19] was “inactive” in each case. The Potency entry in [20] was “inactive”. In addition, the values for the activity, negative = inhibition in assay [2] (parasite line A) and in assay [2] (parasite line B) were 6.51% and 12%, respectively.
Turning to `O=C1NC(=O)C2C3C=CC(C3)C12` (stereo not given), the Potency entry in assay [1], in assay [3], in [4], in assay [5], in assay [6] and in [7] was “inactive” throughout. For the same molecule, the Potency result in [8], in assay [9], in [10], in assay [11], in [12] and in [13] was “inactive” each time. The Potency entry in [14], in assay [15], in assay [16], in [17], in assay [18] and in [19] was “inactive” each time. For the same molecule, in assay [20], the Potency result is “inactive”. The activity, negative = inhibition is 8.3% in assay [2] (parasite line A) and 20.1% in assay [2] (parasite line B).
Regarding `O=C(O)CC(O)CC(O)/C=C/c1c(C2CC2)nc2ccccc2c1-c1ccc(F)cc1` (stereo not given), the Potency result in assay [1], in assay [3], in assay [4], in [5], in assay [6] and in assay [7] was “inactive” each time. The Potency entry in assay [8], in [9], in assay [10], in [11], in assay [12] and in assay [13] was “inactive” each time. For the same molecule, the Potency result in assay [14], in assay [15], in assay [16], in assay [17], in [18] and in assay [19] was “inactive” throughout. The Potency entry in [20] is “inactive”. For the same molecule, the activity, negative = inhibition in assay [2] (parasite line A) is 5.32%; in assay [2] (parasite line B), -2.35%.
